Measured values from PubChem BioAssay AID1159580 (chemical genetic matrix, 2015).
Where “and” joins values, the source holds several entries; their conditions need not be identical. Equal entries are not always repeated. The whole screen tested about 5,500 compounds, of which about 2,000 (36%) were called active. Not shown: some 18% with an inconclusive outcome. No stated cut-off is given here; in the data, active means normalized growth mostly below about 0.91 (no sharp cut-off); inconclusive means no clear call, values can overlap the other calls; inactive means mostly above about 0.92. The list shows a part of the results.

Test: chemical genetic growth profiling, strain panel (AID 1159580);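 further: tested at 20 µM; growth read once vehicle control cultures reached saturation at 30 °C; 1 = growth at the plate median or of vehicle wells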
Details: S. cerevisiae deletion strains, growth OD

Measured: normalized growth

COc1ccc2c(c1)CCC1C2CC[C@@]2(C)C1CC[C@@H]2O (some centres not stated)
0.36 (active) and 0.884 (inactive): locus YHR030C, strain SLT2, stronger effect = lower value
active: locus YAL013W, strain DEP1, stronger effect = lower value 0.82 | locus YAL026C, strain drs2, stronger effect = lower value 0.682 | locus YBL061C, strain skt5, stronger effect = lower value 0.889 | locus YBR009C, strain hhf1, stronger effect = lower value 0.76 | locus YBR023C, strain chs3, stronger effect = lower value 0.852 | locus YBR279W, strain paf1, stronger effect = lower value 0.884 | locus YCL011C, strain gbp2, stronger effect = lower value 0.813 | locus YCL016C, strain dcc1, stronger effect = lower value 0.862 | locus YCL029C, strain bik1, stronger effect = lower value 0.884 | locus YCL061C, strain MRC1, stronger effect = lower value 0.854 | locus YCL069W, strain vba3, stronger effect = lower value 0.898 | locus YDL035C, strain GPR1, stronger effect = lower value 0.728 | locus YDL074C, strain BRE1, stronger effect = lower value 0.514 | locus YDL134C, strain PPH21, stronger effect = lower value 0.799 | locus YDL192W, strain arf1, stronger effect = lower value 0.502 | locus YDR101C, strain arx1, stronger effect = lower value 0.811 | locus YDR137W, strain rgp1, stronger effect = lower value 0.578 | locus YDR159W, strain sac3, stronger effect = lower value 0.746 | locus YDR162C, strain NBP2, stronger effect = lower value 0.405 | locus YDR297W, strain sur2, stronger effect = lower value 0.915 | locus YDR318W, strain mcm21, stronger effect = lower value 0.7 | locus YDR335W, strain msn5, stronger effect = lower value 0.872 | locus YDR392W, strain spt3, stronger effect = lower value 0.239 | locus YDR502C, strain sam2, stronger effect = lower value 0.757 | locus YEL003W, strain gim4, stronger effect = lower value 0.842 | locus YEL061C, strain CIN8 (second series), stronger effect = lower value 0.893 | locus YEL061C, strain CIN8, stronger effect = lower value 0.825 | locus YER015W, strain faa2, stronger effect = lower value 0.86 | locus YER110C, stronger effect = lower value 0.875 | locus YER155C, strain BEM2 (second series), stronger effect = lower value 0.686 | locus YER155C, strain BEM2, stronger effect = lower value 0.676 | locus YER167W, strain BCK2, stronger effect = lower value 0.653 | locus YGL078C, strain dbp3, stronger effect = lower value 0.783 | locus YGL086W, strain mad1, stronger effect = lower value 0.75 | locus YGL173C, strain kem1, stronger effect = lower value 0.885 | locus YGL227W, strain vid30, stronger effect = lower value 0.903 | locus YGL240W, strain doc1, stronger effect = lower value 0.855 | locus YGL248W, strain PDE1, stronger effect = lower value 0.844 | locus YGL253W, strain hxk2, stronger effect = lower value 0.786 | locus YGR078C, strain PAC10, stronger effect = lower value 0.659 | locus YGR135W, strain pre9, stronger effect = lower value 0.731 | locus YGR229C, strain SMI1, stronger effect = lower value 0.407 | locus YGR252W, strain gcn5, stronger effect = lower value 0.47 | locus YHR079C, strain IRE1 (second series), stronger effect = lower value 0.787 | locus YHR129C, strain ARP1, stronger effect = lower value 0.753 | locus YHR142W, strain chs7, stronger effect = lower value 0.628 | locus YHR200W, strain rpn10, stronger effect = lower value 0.817 | locus YIL066C, strain RNR3, stronger effect = lower value 0.625 | locus YIL125W, strain kgd1, stronger effect = lower value 0.822 | locus YIR030C, strain dcg1, stronger effect = lower value 0.902 | locus YJL095W, strain BCK1 (second series), stronger effect = lower value 0.833 | locus YJL095W, strain BCK1, stronger effect = lower value 0.363 and 0.882 | locus YJL129C, strain trk1, stronger effect = lower value 0.804 | locus YJL164C, strain tpk1, stronger effect = lower value 0.812 | locus YJL166W, strain qcr8, stronger effect = lower value 0.775 | locus YJL187C, strain SWE1 (second series), stronger effect = lower value 0.818 | locus YJL187C, strain SWE1, stronger effect = lower value 0.898 | locus YJR043C, strain POL32, stronger effect = lower value 0.698
inactive: locus YAL021C, strain ccr4, stronger effect = lower value 0.959 | locus YAL030W, strain snc1, stronger effect = lower value 0.959 | locus YBR021W, strain FUR4, stronger effect = lower value 1.04 | locus YBR171W, strain sec66, stronger effect = lower value 0.94 | locus YBR229C, strain ROT2, stronger effect = lower value 0.982 | locus YBR231C, strain swc5, stronger effect = lower value 0.978 | locus YCR088W, strain abp1, stronger effect = lower value 0.937 | locus YDL005C, strain med2, stronger effect = lower value 0.983 | locus YDL040C, strain nat1, stronger effect = lower value 0.96 | locus YDL101C, strain DUN1, stronger effect = lower value 0.899 | locus YDL185W, strain tfp1, stronger effect = lower value 0.961 | locus YDR001C, strain nth1, stronger effect = lower value 0.965 | locus YDR069C, strain doa4, stronger effect = lower value 1.01 | locus YDR150W, strain NUM1, stronger effect = lower value 0.944 | locus YDR195W, strain ref2 0.953 | locus YDR334W, strain swr1, stronger effect = lower value 1 | locus YDR388W, stronger effect = lower value 0.936 | locus YEL037C, strain rad23, stronger effect = lower value 0.966 | locus YER016W, strain bim1, stronger effect = lower value 0.957 | locus YER111C, strain swi4, stronger effect = lower value 0.939 | locus YFR010W, strain ubp6, stronger effect = lower value 0.974 | locus YGL167C, strain pmr1, stronger effect = lower value 0.965 | locus YHR013C, strain ard1, stronger effect = lower value 1.04 | locus YHR027C, strain rpn1, stronger effect = lower value 0.977 | locus YHR079C, strain IRE1, stronger effect = lower value 0.872 | locus YHR094C, strain hxt1, stronger effect = lower value 0.951 | locus YIL073C, strain SPO22, stronger effect = lower value 0.727 | locus YJL092W, strain hpr5, stronger effect = lower value 0.934 | locus YJL115W, strain asf1, stronger effect = lower value 0.987 | locus YJL134W, strain LCB3, stronger effect = lower value 0.989 | locus YJL154C, strain vps35, stronger effect = lower value 0.986 | locus YJL168C, strain set2, stronger effect = lower value 0.943 | locus YJR066W, strain TOR1, stronger effect = lower value 0.907
